The list is not random: actives were taken first. Their share in the collection is about 2.7%.
Env fusion inh: blocks HIV Env-driven cell-cell fusion; HeLa-JRFL Env/CEM21 cell fusion, luciferase; inhibition, % at 12.3 µM; hit rate 1.1% among 360,000;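 active = mean replicate inhibition score of at least 50 and every replicate individually at or above 50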;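 also: 0% = plate neutral controls and 100% = maraviroc near 300 nM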
PAX8 inh HTS: PAX8 transcriptional activity inhibition | RMG-I TPO-luciferase reporter, SteadyGlo, 24 h | inhibition, % at 12.6 µM | hit rate 1.2% among 360,000;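 active = mean replicate inhibition at least 60% with every replicate also reaching 60%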;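 also: luciferase light reporting Pax8 driven TPO promoter activity; plate controls were median of neutral control wells for no effect and mitoxantrone controls for full effect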
PGC1a acetyl inh: modulators of PGC1a acetylation. inhibition, % at 15.6 µM. U2OS PGC1a acetylation, AlphaScreen anti-acetyl-lysine; with virally co-expressed GCN5 acetyltransferase. hit rate 0.17% among 350,000;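 active = every replicate shows inhibition of at least 40%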;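 also: 0% = neutral control wells and 100% = positive control wells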
EWS-Fli inh: inhibitors of EWS/Fli oncoprotein transcriptional activity; inhibition, % at 12.6 µM; AID 651661; hit rate 0.67% among 350,000; A673 NR0B1-luciferase reporter, viability-normalised;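 active = mean inhibition of at least 50% after viability correction, with every replicate also passing that limit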;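 also: firefly luciferase signal divided by Alamar Blue viability fluorescence both relative to DMSO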
GSIS activator: GLuc luminescence reporter in INS-1E cells, primary screen for activators of glucose-dependent secretion of insulin | INS-1E GLuc reporter insulin secretion, 2-3 h | activation, % at 16.6 µM | hit rate 0.61% among 370,000 | AID 743287;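 active = lowest replicate activation of at least 40%, so every replicate reaches that level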;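 also: 0% = median of neutral control wells and 100% = median of IBMX positive control wells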
CFTR F508del cor: CFTR F508del correction in bronchial cells. AID 720511. CFBE cells, YFP halide quenching; stimulated with forskolin plus potentiator P3; % fluorescence drop versus neutral controls. activity (quench increase), % at 7.58 µM. hit rate 0.36% among 350,000;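 active = mean added fluorescence quench of at least 8% versus neutral control, with both replicates also reaching 8%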;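 also: cells transiently co-express mutant CFTR-F508del with the halide-sensitive YFP; corrector assay measuring rescue of mutant channel to the surface after 24 h compound exposure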
Active calls of the source: *; . = no result shown; [ ] = another dose, or the depositor's remark.

SMILES | Env fusion inh | PAX8 inh HTS | PGC1a acetyl inh | EWS-Fli inh | GSIS activator | CFTR F508del cor
COc1ccc(-c2cc(C3CCN(c4ccc(C(C)=O)cc4[N+](=O)[O-])CC3)[nH]n2)cc1 | -43.9 | 84.9* | . | . | . | .
COc1cccc(-c2cnc3c(c2)C(=O)N([C@H](C)CO)C[C@@H](C)[C@@H](CN(C)CC2CC2)O3)c1 | 4.2[16.7 µM] | . | -4.5 | -8.9 | . | -0.7
CC(C)NC(=O)N(C)C[C@@H]1Oc2ccc(NC(=O)Cc3cn(C)c4ccccc34)cc2C(=O)N([C@H](C)CO)C[C@@H]1C | . | 2.5 | -5.7 | -9.4 | -8.8 | 0.1
COC(=O)N1[C@H](C)C=C[C@]1(Cc1ccccc1)C(=O)NCCCNc1ncc(C(F)(F)F)cc1Cl | 103.3* | -2.7 | -10.6 | 12.0 | . | 1.2
O=C1CN(S(=O)(=O)Cc2ccccc2)C[C@H]2[C@H](c3ccc(C#Cc4cccc(F)c4)cc3)[C@H](CO)N12 | . | . | -19.5 | . | -13.8 | 1.2
Oc1cccc2cc(Nc3ccccc3)cnc12 | . | 93.9* | 28.3 | 40.7 | -11.2 | 10.0*
CC(C)NC(=O)N(C)C[C@@H]1Oc2c(NC(=O)c3ccncc3)cccc2C(=O)N([C@@H](C)CO)C[C@@H]1C | . | -5.4 | 6.3 | -7.7 | 14.2 | -1.7
COc1cccc(C(C(=O)NCc2ccccc2)N2CCN(C(=O)C3CCCO3)CC2)c1OC (configuration not stated) | -12.2 | -21.9 | . | -4.6 | 43.0* | 2.1
CC(C)CC#Cc1ccc2c(c1)O[C@@H](CN(C)C(=O)Nc1ccccc1F)[C@H](C)CN([C@@H](C)CO)S2(=O)=O | 12.4[16.7 µM] | . | -5.2 | 38.2 | -9.1 | 4.2
CN1C(=O)c2cc(NC(=O)C3CCCC3)ccc2OC[C@@H]2O[C@@H](CC(=O)NCc3ccccc3F)CC[C@@H]21 | . | 7.4 | . | -3.5 | -12.3 | -1.0
CC(=O)Nc1ccc(S(=O)(=O)N(Cc2cccnc2)Cc2cc3ccccc3[nH]c2=O)cc1 | 15.2 | 71.1* | . | . | 14.0 | 2.6
CN1CCN(C(=O)C[C@H]2CC[C@H](NC(=O)Cc3ccccn3)[C@H](CO)O2)CC1 | -2.4[16.7 µM] | -1.3 | -0.8 | 5.0 | 31.5 | -3.7
CN1C(=O)c2cc(NC(=O)c3cnccn3)ccc2OC[C@@H]2O[C@H](CC(=O)O)CC[C@H]21 | -7.3[16.7 µM] | -3.4 | 1.4 | -2.1 | 1.9 | 0.8
C[C@@H]1CN([C@H](C)CO)C(=O)Cc2cc(NS(=O)(=O)c3ccccc3)ccc2O[C@@H]1CN(C)S(=O)(=O)c1ccc(Cl)cc1 | 2.3[16.7 µM] | 103.6* | 3.0 | 19.4 | -1.4 | 2.4
COc1ccc2c3c(n(C)c2c1)[C@H](CO)N(S(C)(=O)=O)CC31CN(C(=O)C2CC2)C1 | . | . | 0.5 | 6.3 | 32.8 | -0.3
O=S(=O)(c1ccccc1)c1nc(-c2ccco2)oc1Nc1ccccc1 | 15.8 | -50.0 | . | -32.7 | . | .
Cc1cc(C)cc(OCCCN2CCC(C(O)(c3ccccc3)c3ccccc3)CC2)c1 | -8.9 | 1.4 | . | -16.8 | 182.4* | -0.6
COc1cc(NC(=O)c2ccccc2Cl)c2ncccc2c1 | -26.4 | 26.6 | -31.9 | 57.6* | 21.1 | 7.6
CN(C[C@H](Cc1ccccc1)N(C[C@H](Cc1ccccc1)N(CCC(C)(C)C)N=O)N=O)N=O | 61.9* | 26.3 | -0.9 | 22.2 | -14.2 | 8.8*
NS(=O)(=O)c1ccc(Cl)c(S(N)(=O)=O)c1 | . | -1.5 | -11.0 | 0.7 | 13.4 | 10.5*
COc1ccc(C(=O)Nc2ccc(S(=O)(=O)N3CCc4ccccc43)cc2)cc1 | 62.1* | . | . | . | . | .
CCOC(=O)c1sc2nc(C)nc(NCCc3ccccn3)c2c1C | 16.2 | 12.5 | . | 9.9 | -1.5 | 1.4
CC(=O)Nc1ccc(NC(=O)c2nc(S(=O)(=O)Cc3ccccc3)ncc2Cl)cc1 | -7.9 | 93.8* | . | . | 59.8* | -5.9
CO[C@@H]1CN(C)C(=O)c2ccc(NC(=O)C3CC3)cc2OC[C@H](C)N(Cc2ccccc2)C[C@H]1C | . | . | 3.3 | -4.1 | -42.0 | 1.0
O=C(C[C@H]1CC[C@@H]2[C@H](COC[C@@H](O)CN2CCc2ccccc2)O1)NCc1ccc(F)cc1 | . | -8.7 | 2.0 | -6.5 | 5.1 | 2.2
CCOc1ccc(NC(=O)/C(C#N)=C/c2ccc(N3CCCC3)c(C)c2)cc1 | -89.4 | -35.2 | 0.0 | . | 115.2* | .
COc1ccc(NC(=O)N(C)C[C@@H]2OCCCC[C@H](C)Oc3ccc(NS(=O)(=O)c4ccc(F)cc4)cc3C(=O)N([C@@H](C)CO)C[C@@H]2C)cc1 | -7.9[16.7 µM] | -15.0 | 6.1 | -9.1 | 3.1 | -0.7
CC(C)NC(=O)N1CC[C@@H]2[C@H]1c1cc(Br)ccc1N(C)[C@H]2CO | . | 8.9 | -32.5 | 7.6 | -1.0 | 2.3
Cc1noc(C)c1NC(=O)Nc1ccc2c(c1)C(=O)N(C)[C@H]1CC[C@@H](CC(=O)N[C@@H]3CCN(Cc4ccccc4)C3)O[C@H]1CO2 | 4.8[16.7 µM] | -19.6 | 0.3 | -0.6 | 10.5 | 1.2

Screens as filed in PubChem.
